PubChem BioAssay (NCATS)
Inconclusive results are not listed. The source made the active and inactive calls. Calls come from the whole dose curve; as a rule, active = well fitted inhibition curve with a large enough effect; inconclusive = small, poorly fitted or top-dose-only effect; inactive = flat fitted curve, though single readings scatter. Peptide text beside a SMILES is read from it.

system: Dd2; experiment: qHTS profiling for inhibitors of Plasmodium falciparum proliferation (AID 504749); note: nearly all actives have a fitted effect of over 60% in size;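 for activity, negative = inhibition: 0% = DMSO vehicle and full inhibition = artemisinin control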; settings: P. falciparum in erythrocytes, SYBR Green DNA, 72 h; series mostly up to 12.8 µM; activity, negative = inhibition: at the top concentration
Outline: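 Three-day growth assay of blood-stage parasites in erythrocytes (0.3% parasitemia, 2.5% hematocrit) at 37 C, 5% CO2, quantified by SYBR Green DNA staining after overnight detergent lysis.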
Potency is the fitted concentration of half-maximal effect.

SMILES	activity, negative = inhibition	Potency
CN(C)CCCOC1C(C(O)CO)OC2OC(C)(C)O[C@@H]21 (stereo partly specified)	0.135% [at 28.7 µM] (inactive)	–
CC(=O)OC1CCC2C3CCc4cc(O)ccc4C3CCC12C (stereo unspecified)	-1.05% [at 28.7 µM] (inactive)	–
NC(C(=O)O)[C@@H]1CC(Cl)=NO1 (stereo partly specified)	–	708 nM (active)
CN1CC(=O)N=C1N	2.64% [at 28.7 µM] (inactive)	–
OCC1OC([S-])[C@H](O)C(O)C1O.[Au+] (stereo partly specified)	-16.1% [at 28.7 µM] (inactive)	–
CC(C)C1CCC(C(=O)NC(Cc2ccccc2)C(=O)O)CC1 (stereo unspecified)	-0.112% [at 28.7 µM] (inactive)	–
CCC(CCC(C)C1CCC2C3CC=C4CC(O)CC[C@@]4(C)C3CC[C@@]12C)C(C)C (stereo partly specified)	7.06% [at 28.7 µM] (inactive)	–
C[C@]12CCC(=O)C=C1CCC1C2C(=O)C[C@]2(C)C1CC[C@]2(O)C(=O)CO (stereo partly specified)	-0.557% [at 28.7 µM] (inactive)	–
OCC1O[C@H](OC2C(CO)O[C@@](O)(CO)C2O)C(O)C(O)C1O (stereo partly specified)	-3% [at 28.7 µM] (inactive)	–
CC1(C)OC2CO[C@]3(COS(N)(=O)=O)OC(C)(C)OC3C2O1 (stereo partly specified)	-0.147% [at 28.7 µM] (inactive)	–
CC1(C)OC2CC(=O)OC[C@@]23C1CC(=O)[C@]1(C)C3CC[C@@]2(C)C(c3ccoc3)OC(=O)C3O[C@@]321 (stereo partly specified)	1.27% [at 28.7 µM] (inactive)	–
CCOC(=O)C1=CC(OC(CC)CC)C(NC(C)=O)C(N)C1 (stereo unspecified)	0.401% [at 28.7 µM] (inactive)	–
COC1C=CO[C@@]2(C)Oc3c(C)c(O)c4c(O)c(c5c(nc6cc(C)ccn65)c4c3C2=O)NC(=O)/C(C)=C\C=CC(C)C(O)[C@@H](C)C(O)C(C)[C@@H](OC(C)=O)C1C (stereo partly specified)	–	12600 nM (active)
COC(=O)C(Cc1ccccc1)NC(=O)C(N)CC(=O)O (stereo not drawn) (H-Asp-Phe-OMe; configuration not given here)	0.579% [at 28.7 µM] (inactive)	–
C[C@]12C=CC(=O)C=C1CCC1C2C(O)C[C@]2(C)C1CC[C@]2(O)C(=O)CO (stereo partly specified)	-0.671% [at 28.7 µM] (inactive)	–
CC1(C)S[C@H]2C(NC(=O)[C@@H](N)c3ccc(O)cc3)C(=O)N2[C@@H]1C(=O)O (stereo partly specified)	3.71% [at 28.7 µM] (inactive)	–

SMILES	activity, negative = inhibition	Potency
CC(C)=CCC[C@](C)(O)C1CC=C(C)CC1 (stereo partly specified)	-12% [at 28.7 µM] (inactive)	–
CO[C@]12C(COC(N)=O)C3=C(C(=O)C(C)=C(N)C3=O)N1CC1NC12 (stereo partly specified)	–	398 nM (active)
C[C@]1(c2ccccc2)OC(C(=O)O)=CC1=O	6.16% [at 28.7 µM] (inactive)	–
CC(=O)N[C@H](CC(C)C)C(=O)O	4.88% [at 28.7 µM] (inactive)	–
COc1ccc2cc(C(C)CO)ccc2c1 (stereo unspecified)	-0.589% [at 28.7 µM] (inactive)	–
COC1C=CO[C@@]2(C)Oc3c(C)c(O)c4c(O)c(c(C=NN5CCN(C)CC5)c(O)c4c3C2=O)NC(=O)/C(C)=C\C=CC(C)C(O)[C@@H](C)C(O)C(C)[C@H](OC(C)=O)C1C (stereo partly specified)	–	251 nM (active)
CC1CCC(C(C)C)C(=O)C1 (stereo unspecified)	3.22% [at 28.7 µM] (inactive)	–
CNC1CC(N)[C@H](O)[C@@H](O[C@@H]2OC(CO)C3OC4(OC(C(N)CO)C(O)C(O)C4O)O[C@@H]3[C@H]2O)C1O (stereo partly specified)	4.09% [at 28.7 µM] (inactive)	–
CCCC(=O)O[C@]1(C(=O)CO)CCC2[C@@H]3CCC4=CC(=O)CC[C@]4(C)C3C(O)C[C@]21C (stereo partly specified)	14.1% [at 28.7 µM] (inactive)	–
CC(=O)[C@]1(O)CCC2C3C=C(Cl)C4=CC(=O)C5CC5[C@@]4(C)C3CC[C@]21C (stereo partly specified)	-3.23% [at 28.7 µM] (inactive)	–
C/C1=C2N=C(/C=C3N=C(/C(C)=C4\[N-]C(C)(C5N=C1C(C)(CCC(=O)NCC(C)OP(=O)([O-])O[C@H]1C(O)C(n6cnc7cc(C)c(C)cc76)O[C@@H]1CO)C5CC(N)=O)C(C)(CC(N)=O)C4CCC(N)=O)C(C)(CC(N)=O)C\3CCC(N)=O)C(C)(C)C/2CCC(N)=O.[CH2-]C1OC(n2cnc3c(N)ncnc32)C(O)C1O.[Co] (stereo partly specified)	-7.93% [at 28.7 µM] (inactive)	–
O=C1OC(CO)C(O)C(O)C1O (stereo unspecified)	11% [at 28.7 µM] (inactive)	–
CNC1C(OC2C(O[C@@H]3C(O)C(O)[C@@H](N=C(N)N)C(O)C3N=C(N)N)OC(C)[C@@]2(O)CO)OC(CO)C(O)C1O (stereo partly specified)	6.62% [at 28.7 µM] (inactive)	–
COc1cc(C2c3cc4c(cc3C(O[C@@H]3OC5COC(c6cccs6)OC5C(O)C3O)C3COC(=O)C23)OCO4)cc(OC)c1O (stereo partly specified)	–	1410 nM (active)
Nc1nc2ncc(CNc3ccc(C(=O)NC(CCC(=O)O)C(=O)O)cc3)nc2c(=O)[nH]1 (stereo unspecified)	7.79% [at 28.7 µM] (inactive)	–
